# Screening data deposited in PubChem BioAssay by National Center for Advancing Translational Sciences (NCATS).
# Nrf2 inh: Nrf2 pathway inhibition; Potency, µM (highest dose often 46 µM), without a hit: at the highest dose activity change, negative = inhibition, hits mostly inhibitors; 360,000 tested, 2.1% active; A549 ARE-Fluc reporter, luciferase luminescence, 18-24 h; also: % is scaled to controls: 0 for no effect and ±100 for the full control effect; nearly all actives have a fitted effect of over 60% in size
#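 Concentration-response testing used A549 ARE_Fluc cells at 5000 cells/well. Following an 18-24 h compound incubation, viability was read by fluorescence (Ex 405/Em 525) and luciferase output by luminescence.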
# A549 viability: A549 cytotoxicity, counter-screen for Nrf2 inhibitors; A549 ARE-Fluc cells, CellTiter-Fluor viability, 18-24 h; Potency, µM (highest dose often 46 µM), for the others: at the highest dose activity change, negative = cytotoxicity, actives largely listed as inhibitors; 390,000 tested, 0.16% active; also: % is scaled to controls: 0 for no effect and ±100 for the full control effect
#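 A549 ARE_Fluc cells in 5% FBS OPTI-MEM were exposed to compounds in concentration-response for 18-24 h at 37 deg C. Viability was read by CellTiter-Fluor fluorescence (Ex 405/Em 525) after 30 min, before the luciferase read.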
# IDH1 R132H inh: human IDH1 R132H inhibition; IDH1-R132H enzyme, NADPH consumption, diaphorase/resazurin fluorescence; AID 602179; 390,000 tested, 0.093% active; Potency, µM (series often up to 76.6 µM), for the others: top-dose activity change, negative = inhibition, actives largely listed as inhibitors; also: % is scaled to controls: 0 for no effect and ±100 for the full control effect; nearly all actives have a fitted effect of over 65% in size
# Target sequence (O75874 whole entry R132H, stated change not applied): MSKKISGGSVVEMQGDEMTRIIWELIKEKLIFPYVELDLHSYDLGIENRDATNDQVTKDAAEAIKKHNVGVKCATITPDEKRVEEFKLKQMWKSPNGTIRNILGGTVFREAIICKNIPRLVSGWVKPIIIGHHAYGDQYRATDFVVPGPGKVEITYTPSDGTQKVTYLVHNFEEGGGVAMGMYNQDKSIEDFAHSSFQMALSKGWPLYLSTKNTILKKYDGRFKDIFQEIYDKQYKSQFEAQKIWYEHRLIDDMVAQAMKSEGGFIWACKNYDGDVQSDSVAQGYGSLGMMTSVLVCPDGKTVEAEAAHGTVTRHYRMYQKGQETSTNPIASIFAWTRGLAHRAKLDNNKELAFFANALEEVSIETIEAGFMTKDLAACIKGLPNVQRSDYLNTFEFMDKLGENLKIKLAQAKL
#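 IDH1-R132H (0.5 ug/mL) preincubated 30 min with compound, then NADPH (0.016 mM) and alpha-KG (2 mM) added; 80 min at RT, pH 7.5. Remaining NADPH coupled via diaphorase/resazurin to fluorescence (540/590 nm); concentration-response curves normalized to no-enzyme control.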
# Nrf2 activator: activates Nrf2 signaling. Potency, µM (doses to about 46.1 µM), without a hit: top-dose activation, actives largely listed as activators. AREc32 ARE-luciferase reporter (MCF7-derived line), luminescence, 24 h. 410,000 tested, 0.31% active; also: % of control where 0% means no effect; nearly all actives have a fitted effect of over 65% in size
#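 Reporter line AREc32 (ARE-Fluc), seeded overnight in OPTI-MEM with 5% FBS; compound pin-transferred, 24 hr at 37 deg C, 5% CO2; luminescent read-out.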
# ELG1 repair inh: ELG1-dependent DNA repair inhibition. Potency, µM (titrated, usually from 46.1 µM), for the others: top-dose activity change, negative = inhibition, most hits filed as inhibitors. HEK293T ELG1-luciferase reporter, luminescence, 16 h; DNA damage induced by 5-fluorouridine. 330,000 tested, 2.3% active; also: % is scaled to controls: 0 for no effect and ±100 for the full control effect; nearly all actives have a fitted effect of over 55% in size
#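 DMSO vehicle served as the neutral condition. Each well held 2,000 cells given 5-fluorouridine plus compound; after 16 hr at 37 °C/5% CO2, ONE-Glo was added and luciferase measured 30 min later.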
# ELG1 FLuc counter: luciferase inhibition in cell-free luciferin readout for ELG1 hits; shares compounds with ELG1 repair inh; cell-free firefly luciferase luminescence counter-screen, ViewLux; Potency, µM (top dose mostly 46.1 µM), for the others: top-dose activity change, negative = inhibition, hits mostly inhibitors; 350 tested, 3% active; AID 624247; also: % is scaled to controls: 0 for no effect and ±100 for the full control effect
# ELG1-Luc inh: confirmation of human ELG1-dependent DNA repair inhibitors; Potency, µM (top dose mostly 46.1 µM), inactives show top-dose activity change, negative = inhibition, hits mostly inhibitors; shares compounds with ELG1 repair inh; AID 624248; HEK293T ELG1-luciferase levels, luminescence; cells co-treated with 5-fluorouridine; 670 tested, 68% active; also: % is scaled to controls: 0 for no effect and ±100 for the full control effect; nearly all actives have a fitted effect of over 55% in size
# ELG1 MMS Luc: inhibits ELG1-dependent repair under MMS stimulation in HEK293T cells. shares compounds with ELG1 repair inh. HEK293T luciferase-tagged ELG1 level, MMS stimulated. Potency, µM (highest dose often 46.1 µM), inactives show at the top dose activity change, negative = inhibition, hits mostly inhibitors. 670 tested, 53% active; also: % is scaled to controls: 0 for no effect and ±100 for the full control effect; nearly all actives have a fitted effect of over 60% in size
# ELG1 5-FU: confirmation of ELG1 repair inhibitors: viability with 5FU; AID 624250; shares compounds with ELG1 repair inh; cell viability with 5-FU, ELG1-dependent repair; Potency, µM (series often up to 46.1 µM), for inactives: top-dose activity change, negative = viability loss, hits mostly cytotoxic; 670 tested, under 10 active;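 also: ELG1-luc HEK293T cells cotreated with 5-fluorouridine at 10 µM final; viability measured 16 h after compound addition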
# ELG1 MMS cell: confirmation of ELG1 repair inhibitors: viability with MMS. shares compounds with ELG1 repair inh. Cell viability with MMS, ELG1-dependent DNA repair. Potency, µM (top dose mostly 46.1 µM), without a hit: at the highest dose activity change, negative = viability loss, hits mostly cytotoxic. 670 tested, 33% active. AID 624251;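 also: ELG1-luc HEK293T cells co-treated with 10 µM MMS; viability read 16 h after compound addition; % is scaled to controls: 0 for no effect and ±100 for the full control effect; nearly all actives have a fitted effect of over 60% in size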
# Cell viab unstim: unstimulated viability counter-screen for ELG1 repair hits; cell viability counter-screen, unstimulated, luminescence; 900 tested, 8% active; Potency, µM (doses to about 45.9 µM), without a hit: at the highest dose activity change, negative = loss of viability, most hits filed as cytotoxic; shares compounds with ELG1 repair inh;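 also: compound exposure lasted 16 hours before reading; % is scaled to controls: 0 for no effect and ±100 for the full control effect; nearly all actives have a fitted effect of over 55% in size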
# FLuc biochem: inhibits purified firefly luciferase, counter-screen for ELG1 hits; 350 tested, 10% active; shares compounds with ELG1 repair inh; AID 624253; purified firefly luciferase, luminescence counter-screen; Potency, µM (series often up to 57.5 µM), without a hit: top-dose activity, negative = inhibition, usual class: inhibitors; also: % is scaled to controls: 0 for no effect and ±100 for the full control effect
# * = called active by the depositor; ? = inconclusive; . = no result given; ! = a repeat was not active; [ ] = another dose, or the depositor's remark. Only some compounds are listed: those with a hit (about 3.8% of all), similar ones and a draw of the others. Calls follow the shape of the dose curve; as a rule, active = well fitted curve in the direction sought with a large enough effect; inconclusive = small, poorly fitted or top-dose-only effect, or another doubt; inactive = no such curve, though single readings can be large; an effect the other way counts as inactive or inconclusive. Potency is read from the fitted curve at half-maximal effect.
SMILES,Nrf2 inh,A549 viability,IDH1 R132H inh,Nrf2 activator,ELG1 repair inh,ELG1-Luc inh,ELG1 MMS Luc,ELG1 5-FU,ELG1 MMS cell,Cell viab unstim,others
COc1ccc(-c2cc3cc(F)ccc3cn2)cc1,?,5.8%,-0.7%,9.6%,?,.,.,.,.,-5.7%,
COc1ccc(C(=O)Nc2cc3c(cc2N2CCCCC2)n(C)c(=O)n3C)cc1OC,?,-10.2%,46.5µM*,1.2%,-6.7%,?,8.8%,?,-1.7%,-0.1%,ELG1 FLuc counter=100.0%;FLuc biochem=-1.8%
COc1ccc(OCC(=O)Nc2ccc(-c3nc4cc(C)c(C)cc4o3)cc2)cc1,?,-0.6%,-3.4%,0.2%,.,.,.,.,.,?,ELG1 FLuc counter=57.1%;FLuc biochem=15µM*!
Fc1ccc2cc(CCO[C@H]3CCCCO3)ncc2c1,6.7%,-1.3%,5.7%,-2.9%,?,.,.,.,.,?,
CC(C)(Oc1ccc(Cl)cc1)C(=O)Nc1nc2ccc(S(C)(=O)=O)cc2s1,-12.1%,-3.3%,-7.4%,10.2%,.,.,.,.,.,.,
C=CCC[C@H](Cc1ccc(F)cc1)C(=O)OC[C@H](Cc1c[nH]c2ccccc12)NC(=O)[C@H](CC=C)CC(=O)NCCO,-21.1%,-4.2%,?,-2.6%,-14.1%,.,.,.,.,.,
Oc1ccccc1-c1nc(/C=C/c2ccccc2Cl)nn1-c1ccccc1,4.8%,6.6%,2.9%,14.0%,.,.,.,.,.,.,
CCC(C)NC(=O)c1ccc2nc(-c3ccc(OC)c(OC)c3)c(-c3ccc(OC)c(OC)c3)nc2c1 (stereo not drawn),-22.5%,0.7%,2.2%,-0.2%,0.517µM*,1.58µM*,-16.7%,?,-8.1%,?,ELG1 FLuc counter=8.7%;FLuc biochem=-5.3%
CC(=O)c1ccc(-n2c(C)c(C(C)=O)c3cc(O)ccc32)cc1,0.6%,3.2%,10.6%,1.6%,2.06µM*,?,-0.7%,0.3%,0.8%,3.6%,
C#Cc1ccc([C@H]2C=C(C(=O)N3CCN(Cc4ccc5c(c4)OCO5)CC3)O[C@@H](OCc3ccc(CO)cc3)C2)cc1,?,-6.6%,-3.9%[38.3 µM],8.1%,1.64µM*,5.61µM*,?,?,?,-3.0%,ELG1 FLuc counter=-6.8%;FLuc biochem=-1.3%
